T1: RBFOX1 RRM RbFoxmut (Fox-RRM*) (Homo sapiens, UniProt Q9NWB1 109-208, R118D;E147R;N151S;E152T)
T1 sequence: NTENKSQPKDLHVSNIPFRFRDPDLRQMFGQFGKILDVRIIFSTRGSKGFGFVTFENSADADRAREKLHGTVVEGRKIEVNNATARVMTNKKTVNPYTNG

B1: ACCCAAG (DNA:RNA)
RNA: GGGAGACCGGAAUUCAGAUUGUCCACCCAAGUUAAAUCCCGUCGUAGCCACCA
DNA 1: CAATCTGAATTCCGGTCTCCC
DNA 2: TGGTGGCTACGACGGGATT
B2: GUGUGAA (DNA:RNA)
RNA: B1 RNA with A25G, C26U, C27G, C28U, A29G, G31A
DNA 1: CAATCTGAATTCCGGTCTCCC
DNA 2: TGGTGGCTACGACGGGATT
B3: GUGAAUG (DNA:RNA)
RNA: B1 RNA with A25G, C26U, C27G, C28A, A30U
DNA 1: CAATCTGAATTCCGGTCTCCC
DNA 2: TGGTGGCTACGACGGGATT
B4: GUGAAUU (DNA:RNA)
RNA: B1 RNA with A25G, C26U, C27G, C28A, A30U, G31U
DNA 1: CAATCTGAATTCCGGTCTCCC
DNA 2: TGGTGGCTACGACGGGATT
B5: AAAUCUU (DNA:RNA)
RNA: B1 RNA with C26A, C27A, C28U, A29C, A30U, G31U
DNA 1: CAATCTGAATTCCGGTCTCCC
DNA 2: TGGTGGCTACGACGGGATT
B6: UGAGAAU (DNA:RNA)
RNA: B1 RNA with A25U, C26G, C27A, C28G, G31U
DNA 1: CAATCTGAATTCCGGTCTCCC
DNA 2: TGGTGGCTACGACGGGATT
B7: GCUUAUG (DNA:RNA)
RNA: B1 RNA with A25G, C27U, C28U, A30U
DNA 1: CAATCTGAATTCCGGTCTCCC
DNA 2: TGGTGGCTACGACGGGATT
B8: CCUACGU (DNA:RNA)
RNA: B1 RNA with A25C, C27U, C28A, A29C, A30G, G31U
DNA 1: CAATCTGAATTCCGGTCTCCC
DNA 2: TGGTGGCTACGACGGGATT
B9: CACCCGC (DNA:RNA)
RNA: B1 RNA with A25C, C26A, A29C, A30G, G31C
DNA 1: CAATCTGAATTCCGGTCTCCC
DNA 2: TGGTGGCTACGACGGGATT
B10: UACUGGU (DNA:RNA)
RNA: B1 RNA with A25U, C26A, C28U, A29G, A30G, G31U
DNA 1: CAATCTGAATTCCGGTCTCCC
DNA 2: TGGTGGCTACGACGGGATT
B11: UGGAGAC (DNA:RNA)
RNA: B1 RNA with A25U, C26G, C27G, C28A, A29G, G31C
DNA 1: CAATCTGAATTCCGGTCTCCC
DNA 2: TGGTGGCTACGACGGGATT
B12: UGGACUG (DNA:RNA)
RNA: B1 RNA with A25U, C26G, C27G, C28A, A29C, A30U
DNA 1: CAATCTGAATTCCGGTCTCCC
DNA 2: TGGTGGCTACGACGGGATT
B13: UGGAGUG (DNA:RNA)
RNA: B1 RNA with A25U, C26G, C27G, C28A, A29G, A30U
DNA 1: CAATCTGAATTCCGGTCTCCC
DNA 2: TGGTGGCTACGACGGGATT
B14: UGGAGAG (DNA:RNA)
RNA: B1 RNA with A25U, C26G, C27G, C28A, A29G
DNA 1: CAATCTGAATTCCGGTCTCCC
DNA 2: TGGTGGCTACGACGGGATT
B15: CGGAUGC (DNA:RNA)
RNA: GGGAGACCGGAAUUCAGAUUGUCCCGGAUGCUUAAAUCCCGUCGUAGCCACCA
DNA 1: CAATCTGAATTCCGGTCTCCC
DNA 2: TGGTGGCTACGACGGGATT
B16: GGAUCCG (DNA:RNA)
RNA: B1 RNA with A25G, C26G, C27A, C28U, A29C, A30C
DNA 1: CAATCTGAATTCCGGTCTCCC
DNA 2: TGGTGGCTACGACGGGATT
B17: UGGAUCC (DNA:RNA)
RNA: B15 RNA with C25U, G30C
DNA 1: CAATCTGAATTCCGGTCTCCC
DNA 2: TGGTGGCTACGACGGGATT
B18: CGGACUG (DNA:RNA)
RNA: B15 RNA with U29C, G30U, C31G
DNA 1: CAATCTGAATTCCGGTCTCCC
DNA 2: TGGTGGCTACGACGGGATT
B19: CGGAGUG (DNA:RNA)
RNA: B15 RNA with U29G, G30U, C31G
DNA 1: CAATCTGAATTCCGGTCTCCC
DNA 2: TGGTGGCTACGACGGGATT
B20: UGGAUGG (DNA:RNA)
RNA: B15 RNA with C25U, C31G
DNA 1: CAATCTGAATTCCGGTCTCCC
DNA 2: TGGTGGCTACGACGGGATT
B21: UGGAUCG (DNA:RNA)
RNA: B15 RNA with C25U, G30C, C31G
DNA 1: CAATCTGAATTCCGGTCTCCC
DNA 2: TGGTGGCTACGACGGGATT
B22: UGGAUGC (DNA:RNA)
RNA: B15 RNA with C25U
DNA 1: CAATCTGAATTCCGGTCTCCC
DNA 2: TGGTGGCTACGACGGGATT
B23: UAAGGAG (DNA:RNA)
RNA: B1 RNA with A25U, C26A, C27A, C28G, A29G
DNA 1: CAATCTGAATTCCGGTCTCCC
DNA 2: TGGTGGCTACGACGGGATT
B24: AGUAGGG (DNA:RNA)
RNA: B15 RNA with C25A, G27U, U29G, C31G
DNA 1: CAATCTGAATTCCGGTCTCCC
DNA 2: TGGTGGCTACGACGGGATT
B25: CAAGUGG (DNA:RNA)
RNA: B15 RNA with G26A, G27A, A28G, C31G
DNA 1: CAATCTGAATTCCGGTCTCCC
DNA 2: TGGTGGCTACGACGGGATT
B26: AUUCAGA (DNA:RNA)
RNA: B1 RNA with C26U, C27U, A30G, G31A
DNA 1: CAATCTGAATTCCGGTCTCCC
DNA 2: TGGTGGCTACGACGGGATT
B27: AGUCACU (DNA:RNA)
RNA: B1 RNA with C26G, C27U, A30C, G31U
DNA 1: CAATCTGAATTCCGGTCTCCC
DNA 2: TGGTGGCTACGACGGGATT
B28: UACUUUU (DNA:RNA)
RNA: B1 RNA with A25U, C26A, C28U, A29U, A30U, G31U
DNA 1: CAATCTGAATTCCGGTCTCCC
DNA 2: TGGTGGCTACGACGGGATT

Residue numbers refer to the chain shown, from its start. The full ranking holds about 16,000 sequences; the median of “ka relative to ugcaugu” is about 0.096, and the highest 2% start at about 0.35. For the sample, the highest values were picked, then their nearest neighbours and some sequences at random.

This experiment addresses T1, RBFOX1 RRM RbFoxmut (Fox-RRM*). As to the kind of experiment: EMSA; HiTS-Eq, 1 nM pool, 10 min; buffer printed only for the single-RNA assays: 10 mM Tris pH 7.5, 150 mM NaCl, 3.4 mM EDTA, 0.001% NP-40, 30 C. Conditions: tags: His6 N-terminal (pET28a); label: 5' 32P. The method, boiled down: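 These values rest on relative association constants, computed from read-count changes of each RNA species versus the control reaction and normalised to the cognate motif. Reads came from free RNA recovered by 8% native PAGE after purified RbFox RRM (wild type or mutant) at increasing concentrations was equilibrated for 10 min in 50 µL with 1 nM of a 5′-radiolabelled pool with 7 randomized nucleotides and DNA-annealed flanks.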
Consider B1, for which the binding signal was 0.0886 KA relative to UGCAUGU.

With B2, the binding signal is 0.132 KA relative to UGCAUGU. With B3, the binding signal was 1.45 KA relative to UGCAUGU. In the case of B4, the binding signal was 0.118 KA relative to UGCAUGU. B5: the binding signal is 0.0581 KA relative to UGCAUGU. On to B6, for which the binding signal is 0.092 KA relative to UGCAUGU. B7: the binding signal is 0.142 KA relative to UGCAUGU. As for B8, the binding signal was 0.146 KA relative to UGCAUGU. B9: the binding signal is 0.0852 KA relative to UGCAUGU.

With B10, the binding signal is 0.103 KA relative to UGCAUGU. With B11, the binding signal is 0.0876 KA relative to UGCAUGU.

For B12, the binding signal is 0.418 KA relative to UGCAUGU. Regarding B13, the binding signal was 0.45 KA relative to UGCAUGU. With B14, the binding signal was 0.108 KA relative to UGCAUGU. Consider B15, for which the binding signal is 0.189 KA relative to UGCAUGU.

On to B16, for which the binding signal was 0.153 KA relative to UGCAUGU. On to B17, for which the binding signal was 0.211 KA relative to UGCAUGU.

As to B18, the binding signal was 0.353 KA relative to UGCAUGU.

For B19, the binding signal is 0.198 KA relative to UGCAUGU. As for B20, the binding signal is 0.332 KA relative to UGCAUGU.

On to B21, for which the binding signal is 0.597 KA relative to UGCAUGU. B22: the binding signal is 0.438 KA relative to UGCAUGU. Consider B23, for which the binding signal is 0.11 KA relative to UGCAUGU. Turning to B24, the binding signal is 0.0759 KA relative to UGCAUGU.

Take B25: the binding signal is 0.0554 KA relative to UGCAUGU. On to B26, for which the binding signal is 0.0812 KA relative to UGCAUGU. For B27, the binding signal was 0.0668 KA relative to UGCAUGU.

Take B28: the binding signal was 0.097 KA relative to UGCAUGU.

These data come from article PMC9911399, “Two distinct binding modes provide the RNA-binding protein RbFox with extraordinary sequence specificity”.
